The source made the active and inactive calls.
Key:
[1] = tested on: Human papillomavirus type 1a protein E7 (residues 44-93); assay: HPV1a E7 fragment binders on microarrays, primary screen, biochemical, small-molecule microarray, residues 44-93, 635 nm fluorescence (AID 1108); settings: small-molecule microarray binding, fluorescence 635 nm; higher = more signal;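 further: E7 fragment applied at 1 µg/mL in TBST for 1 h at 4 C; score combines spot fluorescence with its signal to noise ratio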
[2] = modulators of HCV replicon luciferase signal, primary screen, HCV replication inhibitor project, Huh7 cells, luciferase reporter (AID 1109); settings: 48 h, higher = more signal;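 further: huh7 hepatoma cells harbouring a luciferase neomycin HCV replicon reporter; luciferase luminescence as measure of HCV replicon replication; test concentration not given here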
[3] = molecular target: Left-right determination factor 2 (Homo sapiens) (UniProt O00292); assay: LEFTY2 binders on small-molecule microarrays, primary screen, biochemical, small-molecule microarray, 635 nm fluorescence scan (AID 1110); settings: LEFTY2 binding, higher = more signal
[4] = molecular target: Calmodulin-1 (Homo sapiens) (UniProt P0DP23); assay: CALM1 binders on microarrays, EGTA buffer, profiling panel, biochemical, small-molecule microarray, Cy5-labelled CALM1 (AID 1111); settings: Cy5-CALM1 binding fluorescence, higher = more signal;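 further: labelled calmodulin applied in Tris saline Tween buffer holding calcium plus EGTA and DTT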
[5] = molecular target: Calmodulin-1 (Homo sapiens) (UniProt P0DP23); assay: calcium-bound CALM1 binders on microarrays, profiling panel, artefact control for SMM control-protein annotation, biochemical, small-molecule microarray, Cy5-labelled CALM1, plus calcium (AID 1112); settings: Cy5-CALM1 binding fluorescence, higher = more signal;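 further: score merges spot fluorescence with signal to noise from triplicate slides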
[6] = small-molecule microarray binders of probe aWnt5a, primary screen, biochemical, biotinylated probe, 635/667 nm fluorescence (AID 1113); settings: higher = more signal;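 further: score merges 667 nm fluorescence intensity with signal-to-noise per printed feature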
[7] = small-molecule microarray binders of probe aShh, primary screen, biochemical, biotinylated probe, 635/667 nm fluorescence (AID 1114); settings: higher = more signal;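 further: probe is biotin-labelled aShh protein from a stem cell growth factor screen; measures binding of labelled protein to compounds printed on the slide; score merges feature fluorescence at 667 nm with signal-to-noise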
[8] = small-molecule microarray binders of probe aNog, primary screen, biochemical, biotinylated probe, 635/667 nm fluorescence (AID 1115); settings: higher = more signal;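 further: probe is biotinylated aNog protein used at 0.15 µg/mL for 1 h at 4 C; z-score combines 667 nm fluorescence of each spot with its signal to noise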
[9] = molecular target: Torsin-1A-interacting protein 1 (Homo sapiens) (UniProt Q5JTV8); assay: LAP1 binders from COS7 cell lysate, primary screen, small-molecule microarray, 635/667 nm fluorescence (AID 1116); settings: COS7-hLAP1 lysate binding, 635 nm fluorescence, higher = more signal
[10] = molecular target: Alpha-bungarotoxin (Bungarus multicinctus) (UniProt P60615); assay: alpha-bungarotoxin binders on microarray, profiling panel, artefact control for SMM control protein annotation, biochemical, small-molecule microarray, Alexa647 label, 635/667 nm fluorescence (AID 1117); settings: alpha-BTX-A647 binding fluorescence, higher = more signal
Albumin (Bos taurus) = Albumin (Bos taurus) (UniProt P02769); assay: bovine serum albumin binders on microarray, profiling panel, artefact control for SMM control protein annotation, biochemical, small-molecule microarray, Alexa647 label, 635/667 nm fluorescence (AID 1118); settings: BSA-A647 binding, fluorescence 635 nm, higher = more signal;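 further: score merges 667 nm emission intensity and signal-to-noise per printed compound spot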
[11] = small-molecule microarray binders of probe aXIP, primary screen, biochemical, NeuroSMM set, 635/667 nm fluorescence (AID 1119); settings: higher = more signal, called active from +8 up or from −8 down;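 further: probe is the protein aXip251-270 applied at 1 µg/mL to compound-printed slides; binding of probe to printed compounds measured as 667 nm fluorescence plus signal to noise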
[12] = small-molecule binders of probe aNOTCH3, primary screen, biochemical, small-molecule microarray, 635/667 nm fluorescence (AID 1120); settings: higher = more signal;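 further: probe is a biotin-tagged antibody raised against NOTCH3 rather than NOTCH3 protein; score merges spot fluorescence near 667 nm with spot signal to noise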
[13] = small-molecule binders of probe aNOTCH2, primary screen, biochemical, small-molecule microarray, 635/667 nm fluorescence (AID 1121); settings: higher = more signal;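 further: score merges feature fluorescence read at 667 nm with its signal to noise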
[14] = molecular target: Carbonic anhydrase 2 (Homo sapiens) (UniProt P00918); assay: CAII small-molecule binders, profiling panel, biochemical, small-molecule microarray, Alexa647-labelled CAII (AID 1122); settings: CAII-A647 binding fluorescence, higher = more signal
[15] = COS7 lysate on small-molecule microarray, probe aHis, 635 nm (AID 1123); settings: COS7 cell lysate, fluorescence, higher = more signal;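 further: z-score combines 667nm fluorescence intensity with signal-to-noise per printed compound spot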
[16] = compound binding in COS7 lysate, probe aLAP1, primary screen, cell lysate, small-molecule microarray (AID 1124); settings: probe aLAP1, fluorescence, higher = more signal;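 further: lysate comes from COS7 cells expressing LAP1 and is applied at 0.3 µg/mL; score merges spot fluorescence near 667 nm with signal-to-noise over triplicate slides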
Sam68 (KHDRBS1) = assay: Sam68 small-molecule binders, primary screen, biochemical, small-molecule microarray, 635 nm fluorescence (AID 1125); settings: small-molecule microarray binding, higher = more signal;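 further: score merges 667 nm channel intensity with signal to noise over triplicate slides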
[17] = tested on: Chordin-like protein 2 (CHRDL2); assay: CHRDL2 small-molecule binders, primary screen, biochemical, small-molecule microarray, 635 nm fluorescence (AID 1126); settings: small-molecule microarray binding, fluorescence 635 nm; higher = more signal;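 further: printed compound slides probed with Chrdl2 protein at 4 µg/mL for 1 h at 4 C; score merges 667 nm emission intensity with signal to noise over three replicate slides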
[18] = molecular target: Concanavalin-A (Canavalia ensiformis) (UniProt P02866); assay: ConA small-molecule binders, primary screen, artefact control for SMM control protein annotation, biochemical, small-molecule microarray, Alexa647 label, 635 nm (AID 1127); settings: ConA-A647 binding fluorescence, higher = more signal;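 further: z combines 667 nm emission intensity with signal-to-noise across three replicate slides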
Sequence of Concanavalin-A (Canavalia ensiformis) (P02866 whole entry, looked up): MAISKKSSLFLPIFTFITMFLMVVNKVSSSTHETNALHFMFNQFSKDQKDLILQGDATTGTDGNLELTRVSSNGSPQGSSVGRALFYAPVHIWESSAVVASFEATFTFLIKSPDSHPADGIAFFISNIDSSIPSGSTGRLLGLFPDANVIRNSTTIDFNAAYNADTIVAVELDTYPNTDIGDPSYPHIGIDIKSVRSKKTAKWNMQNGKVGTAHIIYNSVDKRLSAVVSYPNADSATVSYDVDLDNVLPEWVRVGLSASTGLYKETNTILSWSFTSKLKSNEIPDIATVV

Sequence of Left-right determination factor 2 (Homo sapiens) (O00292 whole entry, looked up): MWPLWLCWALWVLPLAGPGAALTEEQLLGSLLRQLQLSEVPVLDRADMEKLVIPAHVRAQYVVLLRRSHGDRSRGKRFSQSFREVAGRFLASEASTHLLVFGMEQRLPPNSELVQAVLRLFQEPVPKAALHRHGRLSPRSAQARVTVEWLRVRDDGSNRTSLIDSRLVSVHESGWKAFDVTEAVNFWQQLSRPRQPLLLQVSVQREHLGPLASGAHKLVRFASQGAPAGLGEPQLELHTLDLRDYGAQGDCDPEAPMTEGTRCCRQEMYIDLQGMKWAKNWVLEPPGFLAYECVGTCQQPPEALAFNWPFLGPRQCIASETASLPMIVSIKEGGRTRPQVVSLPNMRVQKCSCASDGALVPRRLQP
Sequence of Torsin-1A-interacting protein 1 (Homo sapiens) (Q5JTV8 whole entry, looked up): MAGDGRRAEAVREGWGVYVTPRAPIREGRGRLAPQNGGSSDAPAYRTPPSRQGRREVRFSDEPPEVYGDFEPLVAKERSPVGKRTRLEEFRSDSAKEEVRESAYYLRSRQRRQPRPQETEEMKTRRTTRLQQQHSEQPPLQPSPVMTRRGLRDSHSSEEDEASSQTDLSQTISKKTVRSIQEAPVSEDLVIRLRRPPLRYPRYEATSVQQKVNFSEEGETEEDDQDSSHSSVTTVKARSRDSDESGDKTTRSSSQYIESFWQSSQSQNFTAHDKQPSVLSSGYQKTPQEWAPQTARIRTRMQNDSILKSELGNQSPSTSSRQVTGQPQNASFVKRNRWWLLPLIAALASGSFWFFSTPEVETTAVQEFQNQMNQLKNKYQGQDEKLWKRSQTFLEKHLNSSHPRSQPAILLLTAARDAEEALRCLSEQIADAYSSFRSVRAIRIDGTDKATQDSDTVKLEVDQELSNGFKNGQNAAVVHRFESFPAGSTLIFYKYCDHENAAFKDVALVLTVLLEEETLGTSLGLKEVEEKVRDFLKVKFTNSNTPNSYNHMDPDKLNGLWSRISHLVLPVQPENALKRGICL
Sequence of Alpha-bungarotoxin (Bungarus multicinctus) (P60615 whole entry, looked up): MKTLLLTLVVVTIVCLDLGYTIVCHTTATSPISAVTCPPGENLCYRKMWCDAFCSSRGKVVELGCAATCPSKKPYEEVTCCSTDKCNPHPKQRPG
Sequence of Albumin (Bos taurus) (P02769 whole entry, looked up): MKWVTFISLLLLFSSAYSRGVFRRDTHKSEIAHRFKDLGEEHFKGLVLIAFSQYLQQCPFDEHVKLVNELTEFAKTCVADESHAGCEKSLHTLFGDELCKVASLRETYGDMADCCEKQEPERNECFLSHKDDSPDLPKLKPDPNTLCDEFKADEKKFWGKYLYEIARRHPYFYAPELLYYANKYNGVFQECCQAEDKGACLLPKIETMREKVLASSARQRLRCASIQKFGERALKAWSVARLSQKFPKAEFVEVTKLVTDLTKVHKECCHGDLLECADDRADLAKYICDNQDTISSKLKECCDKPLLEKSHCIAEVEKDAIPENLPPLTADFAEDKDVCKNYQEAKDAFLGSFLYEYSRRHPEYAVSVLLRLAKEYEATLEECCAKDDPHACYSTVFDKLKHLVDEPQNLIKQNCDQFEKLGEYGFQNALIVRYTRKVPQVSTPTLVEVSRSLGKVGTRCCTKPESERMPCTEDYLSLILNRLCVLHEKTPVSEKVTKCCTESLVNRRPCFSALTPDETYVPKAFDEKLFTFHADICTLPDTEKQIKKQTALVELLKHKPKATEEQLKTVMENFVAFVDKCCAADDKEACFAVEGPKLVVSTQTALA

Structure (SMILES)	composite z-score [1]	z-score [2]	composite z-score [3]	composite z-score [4]	composite z-score [5]	composite z-score [6]	composite z-score [7]	composite z-score [8]	composite z-score [9]	composite z-score [10]	composite z-score (Albumin (Bos taurus))	composite Z-score [11]	composite z-score [12]	composite z-score [13]	composite z-score [14]	composite z-score [15]	composite z-score [16]	composite z-score (Sam68 (KHDRBS1))	composite z-score [17]	composite z-score [18]
C=CCC(OC(C)=O)[C@@H]1[C@@H](N(Cc2ccc(-c3ccccc3)cc2)C(=O)c2ccc(C)cc2)c2cc(OCCCO)ccc2N1C(=O)Cc1ccc(OC)cc1 (stereo not given in full)	0.422	-0.75	0.0181	-0.0181	-0.164	0.0115	-0.273	-0.0579	0.0982	1.73	-0.0547	0.39 (inactive)	-0.0208	-0.0131	-0.249	0.0567	0.179	-0.248	-0.0845	0.733
CCCCC(=O)N(Cc1ccccc1F)[C@@H]1CC(C(=O)NCCO)=C[C@H](Oc2c(I)cc(CO)cc2OC)[C@H]1O	1.42	-1.06	1.29	3.17	1.4	0.0004	0.123	-0.083	0.994	1.79	-0.823	-0.685 (inactive)	0.201	-0.0128	0.521	1.54	0.44	1.3	1.5	1.19
C=C(/C(=C/C[C@@H](OC(C)=O)c1ccc(CO)o1)c1cnc2ccccc2c1)C(C)C	1.09	-2.37	1.06	0.384	-1.12	-0.0346	0.123	0.153	1.24	0.818	-0.243	1.64 (inactive)	0.12	-0.0771	0.815	1.5	1.11	1.3	0.847	0.971
[N-]=[N+]=NCc1ccccc1[C@@H]1OC(c2ccc(OCCCO)cc2)=N[C@]1(Cc1ccccc1N=[N+]=[N-])C(N)=O	1.43	-0.613	-0.0808	2.02	1.11	-0.0478	0.593	1.49	0.804	2.66	0.825	0.0773 (inactive)	0.473	0.299	0.715	2.8	0.202	1.3	-0.124	1.12
Cc1ccc([C@H]2C(C(=O)O)=C[C@@H](C(C)C)N2S(=O)(=O)c2ccc(C)cc2)cc1	1.39	0.58	-0.448	0.995	0.237	0.0597	-0.0769	0.129	0.984	0.11	0.284	-0.236 (inactive)	0.0596	0.0161	0.772	2.86	-0.134	1.3	-0.209	0.555
COc1ccc([Si](C)(C)[C@@H]2[C@@H](CCO)O[C@]3(C(=O)N(Cc4ccccc4)c4ccc(N(C=O)c5ccccc5)cc43)[C@H]2C)cc1	-0.736	-4.14	0.391	0.194	0.841	-0.117	0.0684	-0.0036	0.301	-0.525	0.624	1.04 (inactive)	-0.159	-0.0682	0.497	0.937	0.719	0.601	-0.15	0.762
COc1ccc([Si](C)(C)[C@H]2[C@H](CC(=O)N(CCO)Cc3ccccc3)O[C@@]3(C(=O)N(Cc4cccc(N5C(=O)c6cccc7cccc5c67)c4)c4ccccc43)[C@@H]2C)cc1	0.9	-4.25	0.45	0.847	-0.0174	-0.107	-0.165	0.0857	0.389	0.942	0.375	-0.025 (inactive)	-0.0821	-0.154	0.519	0.934	0.228	0.75	-0.108	1.09
O=C1C2C=CC(C(O)c3cccc4ccccc34)N(n3cnnc3)C2C(=O)N1Cc1ccccc1 (stereo not given)	0.0125	-1.16	0.102	0.197	-0.151	1.06	-0.309	2.2	0.67	0.274	-0.0146	-0.415 (inactive)	1.28	0.747	0.754	0.434	0.544	-0.131	0.166	0.0912
COC(=O)[C@@]1(Cc2ccc(F)cc2)[C@H]2c3cc(C(=O)N(C)C)n(Cc4ccccn4)c3C[C@H]2CN1C(=O)c1ccccc1	1.4	-1.39	0.256	0.63	0.681	-0.195	-0.333	0.535	1.11	0.0404	0.979	-0.91 (inactive)	1.15	-0.168	0.908	2.46	1.08	1.19	-0.552	0.481
CCOC1=C2C(c3ccc(C)cc3)N(S(=O)(=O)c3ccc(C)cc3)CC2n2c(=O)n(-c3ccccc3)c(=O)n2C1 (stereo not given)	1.32	-1.1	0.584	0.683	-0.332	0.0244	-0.0866	0.664	0.582	1.42	0.495	0.193 (inactive)	0.125	-0.0276	0.639	2.65	0.91	1.35	0.339	1.14
CN(C)CCCC[C@@H]1NC(=O)[C@@H]2C[C@H](C(=O)NCCCCCCN)[C@H](c3ccc(O)cc3)N2C1=O	1.42	-0.379	0.984	0.98	1.02	0.178	0.584	-0.172	1.7	0.629	-0.254	0.142 (inactive)	0.575	0.271	0.674	1.81	0.821	1.31	0.808	0.616
